The record followed here is PubChem BioAssay (NCI).

This is part of a sample that, as a whole, favours compounds with a hit. Of some 79,000 tested, about 15% had one in any assay. Values without a mark were called inactive. Activity calls are given as the source filed them. No stated cut-off is given here; in the data, active means growth inhibition above about 70%; inactive means the rest.

A short description of assay [1]: NCI Yeast Anticancer Drug Screen. Data for the rad50 strain (AID 155).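 Further: 0% = growth of vehicle-only cultures of the same strain.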 As to conditions: S. cerevisiae rad50 strain growth inhibition, stronger effect = higher value. The method in brief:
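Inhibition values express reduced yeast growth in compound-treated cultures relative to vehicle-treated controls.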

Assay [2] in a line: NCI Yeast Anticancer Drug Screen. Data for the mec2-1 strain (AID 157). As to conditions: S. cerevisiae mec2-1 strain, stronger effect = higher value. The method in brief:
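Test agents were screened against the mec2-1 yeast strain, with defined DNA repair or cell cycle alteration. Growth was scored as inhibition against vehicle-only controls.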

Assay [3] is described as follows: NCI Yeast Anticancer Drug Screen. Data for the sgs1 mgt1 strain (AID 161).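 Further: 0% = growth of cultures given vehicle only.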 As to conditions: S. cerevisiae sgs1 mgt1 strain, stronger effect = higher value. The method in brief: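 Inhibition of yeast growth, normalised to vehicle-treated controls, is reported for a strain bearing genetic alterations in DNA damage repair.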
Assay [4] is described as follows: NCI Yeast Anticancer Drug Screen. Data for the cln2 rad14 strain (AID 165).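 Further: 0% = growth equal to vehicle treated cultures.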 Particulars: S. cerevisiae cln2 rad14 strain, stronger effect = higher value. The method in brief: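 Growth of compound-exposed yeast (cln2 rad14 genotype) measured and expressed as inhibition relative to vehicle.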
Assay [5] in a line: NCI Yeast Anticancer Drug Screen. Data for the bub3 strain (AID 167). As to conditions: S. cerevisiae bub3 mutant strain, stronger effect = higher value. The method in brief:
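Steps: expose the mutant yeast strain to compound; grow alongside vehicle-treated cultures; measure growth; express inhibition against the vehicle cultures.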

Assay [6] in a line: NCI Yeast Anticancer Drug Screen. Data for the mlh1 rad18 strain (AID 175). As to conditions: S. cerevisiae mlh1 rad18 strain growth inhibition, stronger effect = higher value. The method in brief:
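In this whole-cell yeast screen, a strain with altered DNA damage repair is challenged with compound, and its growth is measured against matched vehicle-treated controls.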

Where [7] appears, read: at 5.0 µM (retest, dose inferred, filed as 0.5).
Where [8] appears, read: at 50.0 µM (retest, dose inferred, filed as 5.0).

Regarding `COc1ccc2c(c1)nc1ccc(Cl)cc1[n+]2C`, the growth inhibition was -6% in assay [1] (setting [7]); 61% in assay [1] (setting [8]); 82.2% (active) in assay [1] (at 50.0 µM); 2% in assay [2] (setting [7]); 64% in assay [2] (setting [8]); 84.1% (active) in assay [2] (at 50.0 µM). The growth inhibition in assay [3] (setting [7]) was -2%; in assay [3] (setting [8]) it was 55%; in assay [3] (at 50.0 µM), 82.2% (active); in assay [4] (setting [7]), -7%; in assay [4] (setting [8]), 52%; in assay [4] (at 50.0 µM) it was 83.1% (active). In addition, the growth inhibition in assay [5] (setting [7]) is 7%; in assay [5] (setting [8]), 70% (active); in assay [5] (at 50.0 µM), 92.2% (active); in assay [6] (setting [7]), 6%; in assay [6] (setting [8]) it was 66%; in assay [6] (at 50.0 µM) it was 89% (active).

On to `COc1ccc(C23OCCN2C(=O)c2ccccc23)cc1` (stereo not given), for which the growth inhibition is 4% in assay [1] (setting [7]); -3% in assay [1] (setting [8]); 97% (active) in assay [1] (at 50.0 µM); -15% in assay [2] (setting [7]); -6% in assay [2] (setting [8]); 97.1% (active) in assay [2] (at 50.0 µM). Besides, the growth inhibition in assay [3] (setting [7]) was -4%; in assay [3] (setting [8]), 2%; in assay [3] (at 50.0 µM) it was 97.5% (active); in assay [4] (setting [7]) it was -4%; in assay [4] (setting [8]), -2%; in assay [4] (at 50.0 µM) it was 92.7% (active). Also, the growth inhibition is -31% in assay [5] (setting [7]); -2% in assay [5] (setting [8]); 96.3% (active) in assay [5] (at 50.0 µM); -10% in assay [6] (setting [7]); -2% in assay [6] (setting [8]); 97.9% (active) in assay [6] (at 50.0 µM).

Consider `Oc1ccc(-c2nnc(-c3ccc(Cl)cc3Cl)o2)cc1`, for which the growth inhibition in assay [1] (setting [7]) is 6%; in assay [1] (setting [8]) it was 80% (active); in assay [1] (at 50.0 µM) it was 54.6%; in assay [2] (setting [7]), 2%; in assay [2] (setting [8]), 82% (active); in assay [2] (at 50.0 µM), 50.8%. The growth inhibition in assay [3] (setting [7]) was 0%; in assay [3] (setting [8]), 85% (active); in assay [3] (at 50.0 µM), 54.2%; in assay [4] (setting [7]) it was 2%; in assay [4] (setting [8]), 86% (active); in assay [4] (at 50.0 µM) it was 74.4% (active). For the same molecule, the growth inhibition in assay [5] (setting [7]) is 17%; in assay [5] (setting [8]) it was 91% (active); in assay [5] (at 50.0 µM), 47.5%; in assay [6] (setting [7]), -2%; in assay [6] (setting [8]), 76% (active); in assay [6] (at 50.0 µM), 51.8%.

`Oc1ccc(Cc2ccccc2)cc1Cl`: the growth inhibition in assay [1] (setting [7]) is -1%; in assay [1] (setting [8]), 74% (active); in assay [1] (at 50.0 µM) it was 47.5%; in assay [2] (setting [7]), -2%; in assay [2] (setting [8]), 72% (active); in assay [2] (at 50.0 µM), 41.7%. In addition, the growth inhibition was -2% in assay [3] (setting [7]); 78% (active) in assay [3] (setting [8]); 42.8% in assay [3] (at 50.0 µM); -4% in assay [4] (setting [7]); 47% in assay [4] (setting [8]); 95% (active) in assay [4] (at 50.0 µM). Also, the growth inhibition in assay [5] (setting [7]) is -6%; in assay [5] (setting [8]), 54%; in assay [5] (at 50.0 µM), 97.7% (active); in assay [6] (setting [7]) it was -1%; in assay [6] (setting [8]), 85% (active); in assay [6] (at 50.0 µM) it was 41.6%.

For the molecule `COC1OC(CN=[N+]=[N-])C(OC(=O)c2ccccc2)C(OC(C)=O)C1OC(C)=O` (stereo not given), the growth inhibition in assay [1] (setting [7]) is -3%; in assay [1] (setting [8]), -3%; in assay [1] (at 50.0 µM), 7.35%; in assay [2] (setting [7]), -24%; in assay [2] (setting [8]), 23%; in assay [2] (at 50.0 µM), 9.8%. For the same molecule, the growth inhibition in assay [3] (setting [7]) was -192%; in assay [3] (setting [8]) it was -1%; in assay [3] (at 50.0 µM), 18.1%; in assay [4] (setting [7]) it was 2%; in assay [4] (setting [8]) it was -2%; in assay [4] (at 50.0 µM) it was 0%. Further, the growth inhibition in assay [5] (setting [7]) was 61%; in assay [5] (setting [8]), 73% (active); in assay [5] (at 50.0 µM), 80% (active); in assay [6] (setting [7]), 13%; in assay [6] (setting [8]) it was 13%; in assay [6] (at 50.0 µM), 18.2%.

For the molecule `CCC(C(=O)CCN(C)C)(c1ccccc1)c1ccccc1`, the growth inhibition in assay [1] (setting [7]) is 67%; in assay [1] (setting [8]) it was 99% (active); in assay [1] (at 50.0 µM) it was 99.5% (active); in assay [2] (setting [7]), 49%; in assay [2] (setting [8]) it was 99% (active); in assay [2] (at 50.0 µM), 99.6% (active). For the same molecule, the growth inhibition in assay [3] (setting [7]) is 80% (active); in assay [3] (setting [8]), 99% (active); in assay [3] (at 50.0 µM), 99.3% (active); in assay [4] (setting [7]), 19%; in assay [4] (setting [8]) it was 99% (active); in assay [4] (at 50.0 µM) it was 99.3% (active). Also, the growth inhibition is 59% in assay [5] (setting [7]); 99% (active) in assay [5] (setting [8]); 99.8% (active) in assay [5] (at 50.0 µM); 80% (active) in assay [6] (setting [7]); 99% (active) in assay [6] (setting [8]); 99.5% (active) in assay [6] (at 50.0 µM).

For the molecule `CN(C)c1ccc(/C=C(/NC(=O)c2ccccc2)c2nc3ccc(Cl)cc3[nH]2)cc1`, the growth inhibition in assay [1] (setting [7]) is 16%; in assay [1] (setting [8]), 16%; in assay [1] (at 50.0 µM), 64.7%; in assay [2] (setting [7]), 6%; in assay [2] (setting [8]), 6%; in assay [2] (at 50.0 µM), 68.3%. Moreover, the growth inhibition in assay [3] (setting [7]) is -2%; in assay [3] (setting [8]), -2%; in assay [3] (at 50.0 µM) it was 67.2%; in assay [4] (setting [7]), 16%; in assay [4] (setting [8]) it was 16%; in assay [4] (at 50.0 µM), 60.5%. Besides, the growth inhibition in assay [5] (setting [7]) is -8%; in assay [5] (setting [8]), -8%; in assay [5] (at 50.0 µM), 71.5% (active); in assay [6] (setting [7]), -25%; in assay [6] (setting [8]), -25%; in assay [6] (at 50.0 µM) it was 73.8% (active).

Consider `Cc1n(CC(C)C)c2c([n+]1CC(=O)c1ccc([N+](=O)[O-])cc1)C(=O)c1ccccc1C2=O`, for which the growth inhibition in assay [1] (setting [7]) is 56%; in assay [1] (setting [8]), 92% (active); in assay [1] (at 50.0 µM) it was 88.2% (active); in assay [2] (setting [7]) it was 25%; in assay [2] (setting [8]), 98% (active); in assay [2] (at 50.0 µM), 90.7% (active). Also, the growth inhibition in assay [3] (setting [7]) was 44%; in assay [3] (setting [8]) it was 98% (active); in assay [3] (at 50.0 µM) it was 91.3% (active); in assay [4] (setting [7]), 66%; in assay [4] (setting [8]) it was 98% (active); in assay [4] (at 50.0 µM) it was 89.8% (active). The growth inhibition was 84% (active) in assay [5] (setting [7]); 98% (active) in assay [5] (setting [8]); 89.9% (active) in assay [5] (at 50.0 µM); 47% in assay [6] (setting [7]); 96% (active) in assay [6] (setting [8]); 90.2% (active) in assay [6] (at 50.0 µM).

For the molecule `COC(=O)c1ccc2c(c1)CC1(C2)Cc2ccccc2C1=O` (stereo not given), the growth inhibition in assay [1] (setting [7]) was 14%; in assay [1] (setting [8]) it was 88% (active); in assay [1] (at 50.0 µM), 68%; in assay [2] (setting [7]), -20%; in assay [2] (setting [8]), 92% (active); in assay [2] (at 50.0 µM), 77% (active). Also, the growth inhibition in assay [3] (setting [7]) is -4%; in assay [3] (setting [8]), 84% (active); in assay [3] (at 50.0 µM), 83.5% (active); in assay [4] (setting [7]) it was -37%; in assay [4] (setting [8]) it was 64%; in assay [4] (at 50.0 µM) it was 57.5%. The growth inhibition is 6% in assay [5] (setting [7]); 98% (active) in assay [5] (setting [8]); 87.1% (active) in assay [5] (at 50.0 µM); -17% in assay [6] (setting [7]); 94% (active) in assay [6] (setting [8]); 79.5% (active) in assay [6] (at 50.0 µM).

For the molecule `CC(=O)Oc1cccc2c(OC(C)=O)cccc12`, the growth inhibition in assay [1] (setting [7]) is -8%; in assay [1] (setting [8]), 87% (active); in assay [1] (at 50.0 µM), 69.2%; in assay [2] (setting [7]) it was -19%; in assay [2] (setting [8]), 91% (active); in assay [2] (at 50.0 µM) it was 39.8%. The growth inhibition in assay [3] (setting [7]) is -9%; in assay [3] (setting [8]) it was 53%; in assay [3] (at 50.0 µM), 70.8% (active); in assay [4] (setting [7]), -8%; in assay [4] (setting [8]), 34%; in assay [4] (at 50.0 µM) it was 26.9%. Moreover, the growth inhibition is -32% in assay [5] (setting [7]); 92% (active) in assay [5] (setting [8]); 58.2% in assay [5] (at 50.0 µM); -6% in assay [6] (setting [7]); 89% (active) in assay [6] (setting [8]); 65.6% in assay [6] (at 50.0 µM).
